# Source: the supplement of paper PMC10849652
# About 7,900 targets were measured; listed, in parts, are those with a hit and a random draw of the rest. About 0.6% of all pairs of compound and target were hits. Unmarked numbers belong to inactive results.
# Experiments:
# Test in all cases: log2 fold change, soluble protein after heating vs DMSO (PISA); higher = thermal stabilisation; K562 cells, 10 uM, 30 min; active = over 0.2 and 3.5 SD of the protein, either way, in both replicates (recomputed)
# IRAK-1-4 Inhibitor I = compound: C1COCCN1CCN2C3=CC=CC=C3N=C2NC(=O)C4=CC(=CC=C4)[N+](=O)[O-] [IRAK-1-4 Inhibitor I]
# How it was run: (§1)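 Quantification of soluble protein used TMTpro 16plex LC-MS/MS, with channel sums equalised. Samples were the supernatant after 21,000xg for 90 min of pooled aliquots from K562 cells (2×10^6 cells/mL) treated with 10 μM compound for 30 min, heated for 3 min over 48°C-58°C, and extracted in PBS with 0.5% NP-40 at 4°C. Values, from duplicates, describe thermal stability against control samples on a log2 fold-change scale.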
# ibrutinib = compound: C=CC(=O)N1CCC[C@@H](n2nc(-c3ccc(Oc4ccccc4)cc3)c3c(N)ncnc32)C1 [ibrutinib]
# How it was run: as §1
# [1] = compound: CC(=O)c1cnc2ccc(-c3cc(Cl)c(O)c(Cl)c3)nc2c1N[C@H]1CC[C@H](CN(C)C)CC1
# How it was run: as §1
# ralimetinib = compound: CC(C)(C)Cn1c(N)nc2ccc(-c3[nH]c(C(C)(C)C)nc3-c3ccc(F)cc3)nc21 [ralimetinib]
# How it was run: as §1
# [2] = compound: CC(C)(O)CC(=O)NCCn1ccc2ncnc(Nc3ccc(Oc4cccc(C(F)(F)F)c4)c(Cl)c3)c21
# How it was run: as §1
# [3] = compound: CC(C)C1=C2N=C(C=C(N2N=C1)NCC3=CC=CC=C3)NCCCCCCN
# How it was run: as §1
# [4] = compound: CC(C)C[C@@H](C=O)NC(=O)[C@H](CC(C)C)NC(=O)[C@H](CC(C)C)NC(=O)OCc1ccccc1
# How it was run: as §1
# pinometostat = compound: CC(C)N(C[C@H]1O[C@@H](n2cnc3c(N)ncnc32)[C@H](O)[C@@H]1O)[C@H]1C[C@@H](CCc2nc3cc(C(C)(C)C)ccc3[nH]2)C1 [pinometostat]
# How it was run: as §1
# [5] = compound: CC1=C(C(CC(=O)N1)C2=CC=C(C=C2)C(F)(F)F)C(=O)NC3=C(C=C4C(=C3)C=NN4)F
# How it was run: as §1
# [6] = compound: CC1=C(C2=C(C=C1)C(=O)C3=CC=CC=C3N2CCCN)C
# How it was run: as §1
# [7] = compound: CC1=C(C=C(C=C1)NC(=O)C2=CC(=CC=C2)C(C)(C)C#N)NC3=CC4=C(C=C3)N=CN(C4=O)C
# How it was run: as §1
# [8] = compound: CC1=C(C=C(C=C1)NC(=O)C2=CC(=CC=C2)N(C)C)NC(=O)C3=CC=C(C=C3)O
# How it was run: as §1
# [9] = compound: CC1=CC=C(C=C1)SC2=C3C=C(SC3=CN=C2)C(=O)N
# How it was run: as §1
# [10] = compound: CC1=NC(=CC=C1)C2=C(N=C(N2)C(C)(C)C)C3=CC4=NC=CN=C4C=C3
# How it was run: as §1
# Nexturastat A = compound: CCCCN(Cc1ccc(C(=O)NO)cc1)C(=O)Nc1ccccc1 [Nexturastat A]
# How it was run: as §1
# vemurafenib = compound: CCCS(=O)(=O)Nc1ccc(F)c(C(=O)c2c[nH]c3ncc(-c4ccc(Cl)cc4)cc23)c1F [vemurafenib]
# How it was run: as §1
# [11] = compound: CCCS(=O)(=O)Nc1ccc(F)c(C(=O)c2c[nH]c3ncc(Cl)cc23)c1F
# How it was run: as §1
# [12] = compound: CCCc1cc(C)[nH]c(=O)c1CNC(=O)c1cc(-c2ccnc(N3CCN(C)CC3)c2)cc2c1cnn2C(C)C
# How it was run: as §1
# givinostat = compound: CCN(CC)Cc1ccc2cc(COC(=O)Nc3ccc(C(=O)NO)cc3)ccc2c1 [givinostat]
# How it was run: as §1
# barasertib = compound: CCN(CCCOc1ccc2c(Nc3cc(CC(=O)Nc4cccc(F)c4)[nH]n3)ncnc2c1)CCOP(=O)(O)O [barasertib]
# How it was run: as §1
# UniProt Q658Y4, sequence (Q658Y4 whole entry, looked up): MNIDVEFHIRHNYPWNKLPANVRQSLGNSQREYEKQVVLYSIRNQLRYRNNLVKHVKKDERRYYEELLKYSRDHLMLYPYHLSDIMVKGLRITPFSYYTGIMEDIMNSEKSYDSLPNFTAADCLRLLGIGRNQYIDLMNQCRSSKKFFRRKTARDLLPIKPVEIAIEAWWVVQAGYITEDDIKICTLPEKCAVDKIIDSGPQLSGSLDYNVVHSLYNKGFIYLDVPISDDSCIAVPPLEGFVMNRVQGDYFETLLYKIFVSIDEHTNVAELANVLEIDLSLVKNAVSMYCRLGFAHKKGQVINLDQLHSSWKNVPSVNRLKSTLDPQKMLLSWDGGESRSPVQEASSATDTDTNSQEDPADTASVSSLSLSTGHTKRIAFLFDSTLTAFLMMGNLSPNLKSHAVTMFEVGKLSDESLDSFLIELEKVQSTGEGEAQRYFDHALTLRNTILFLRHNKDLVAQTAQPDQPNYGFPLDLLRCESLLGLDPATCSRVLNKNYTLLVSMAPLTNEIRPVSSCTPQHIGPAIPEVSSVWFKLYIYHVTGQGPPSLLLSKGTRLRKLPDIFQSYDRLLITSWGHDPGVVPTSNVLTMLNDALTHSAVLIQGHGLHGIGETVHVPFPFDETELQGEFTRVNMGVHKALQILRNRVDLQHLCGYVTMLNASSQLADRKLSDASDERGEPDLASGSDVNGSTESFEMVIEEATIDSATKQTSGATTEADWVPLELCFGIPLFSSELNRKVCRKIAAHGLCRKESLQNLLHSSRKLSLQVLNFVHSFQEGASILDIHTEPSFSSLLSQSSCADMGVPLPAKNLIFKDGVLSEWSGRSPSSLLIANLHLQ
# UniProt O14929, sequence (O14929 whole entry, looked up): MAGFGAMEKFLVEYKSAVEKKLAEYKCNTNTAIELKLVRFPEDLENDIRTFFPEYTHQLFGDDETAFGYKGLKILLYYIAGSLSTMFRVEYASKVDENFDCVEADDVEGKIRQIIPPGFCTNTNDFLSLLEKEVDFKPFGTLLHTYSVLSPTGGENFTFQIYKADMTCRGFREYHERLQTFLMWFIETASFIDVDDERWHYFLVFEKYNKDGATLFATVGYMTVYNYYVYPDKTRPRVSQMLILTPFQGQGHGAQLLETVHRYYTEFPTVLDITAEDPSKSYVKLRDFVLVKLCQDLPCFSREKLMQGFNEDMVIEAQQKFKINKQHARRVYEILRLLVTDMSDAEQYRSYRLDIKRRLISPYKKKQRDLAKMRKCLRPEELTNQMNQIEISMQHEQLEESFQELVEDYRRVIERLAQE
# UniProt P78417, sequence (P78417 whole entry, looked up): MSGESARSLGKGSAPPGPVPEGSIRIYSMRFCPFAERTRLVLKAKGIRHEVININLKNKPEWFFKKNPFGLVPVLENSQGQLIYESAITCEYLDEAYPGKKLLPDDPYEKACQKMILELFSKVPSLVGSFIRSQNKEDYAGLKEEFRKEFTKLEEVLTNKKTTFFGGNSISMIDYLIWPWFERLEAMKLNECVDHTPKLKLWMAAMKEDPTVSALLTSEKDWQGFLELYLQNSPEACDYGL
# UniProt P39748, sequence (P39748 whole entry, looked up): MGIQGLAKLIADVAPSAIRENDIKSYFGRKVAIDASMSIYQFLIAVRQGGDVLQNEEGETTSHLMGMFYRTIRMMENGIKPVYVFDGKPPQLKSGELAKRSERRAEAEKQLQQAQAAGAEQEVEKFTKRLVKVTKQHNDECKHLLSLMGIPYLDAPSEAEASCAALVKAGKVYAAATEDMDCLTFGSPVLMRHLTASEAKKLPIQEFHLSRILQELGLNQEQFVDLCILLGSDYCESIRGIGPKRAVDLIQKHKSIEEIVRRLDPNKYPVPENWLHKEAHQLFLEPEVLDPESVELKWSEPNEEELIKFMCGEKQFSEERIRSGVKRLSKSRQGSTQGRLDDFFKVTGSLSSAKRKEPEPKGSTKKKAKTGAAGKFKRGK
# UniProt P05114, sequence (P05114 whole entry, looked up): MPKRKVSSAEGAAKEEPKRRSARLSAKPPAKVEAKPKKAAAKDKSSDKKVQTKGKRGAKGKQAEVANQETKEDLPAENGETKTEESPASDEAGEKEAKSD
# UniProt Q03013, sequence (Q03013 whole entry, looked up): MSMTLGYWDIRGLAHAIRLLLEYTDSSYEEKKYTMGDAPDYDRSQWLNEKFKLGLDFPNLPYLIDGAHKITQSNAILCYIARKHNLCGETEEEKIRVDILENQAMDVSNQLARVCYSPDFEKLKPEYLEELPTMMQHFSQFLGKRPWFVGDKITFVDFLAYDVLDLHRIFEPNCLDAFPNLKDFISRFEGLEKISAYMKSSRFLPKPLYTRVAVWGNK
# UniProt P49841, sequence (P49841 whole entry, looked up): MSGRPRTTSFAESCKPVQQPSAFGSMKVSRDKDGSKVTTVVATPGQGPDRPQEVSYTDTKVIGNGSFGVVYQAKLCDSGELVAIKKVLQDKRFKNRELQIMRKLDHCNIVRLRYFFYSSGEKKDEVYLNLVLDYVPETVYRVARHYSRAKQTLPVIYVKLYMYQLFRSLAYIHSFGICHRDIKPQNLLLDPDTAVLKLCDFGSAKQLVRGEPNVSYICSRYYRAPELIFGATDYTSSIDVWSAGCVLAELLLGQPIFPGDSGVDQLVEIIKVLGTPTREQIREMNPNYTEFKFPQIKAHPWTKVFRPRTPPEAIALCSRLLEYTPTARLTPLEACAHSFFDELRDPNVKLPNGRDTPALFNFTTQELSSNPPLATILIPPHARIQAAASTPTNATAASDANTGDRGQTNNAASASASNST
# UniProt Q8N9F7, sequence (Q8N9F7 whole entry, looked up): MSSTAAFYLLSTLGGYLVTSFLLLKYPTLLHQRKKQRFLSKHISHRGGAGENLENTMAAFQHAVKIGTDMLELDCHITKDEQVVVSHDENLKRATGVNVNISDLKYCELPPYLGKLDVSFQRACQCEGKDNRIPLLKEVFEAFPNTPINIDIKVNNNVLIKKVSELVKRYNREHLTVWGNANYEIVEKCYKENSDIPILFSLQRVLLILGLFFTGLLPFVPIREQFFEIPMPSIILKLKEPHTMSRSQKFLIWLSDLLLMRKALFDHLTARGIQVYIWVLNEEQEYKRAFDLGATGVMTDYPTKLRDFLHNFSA
# UniProt Q9H0R4, sequence (Q9H0R4 whole entry, looked up): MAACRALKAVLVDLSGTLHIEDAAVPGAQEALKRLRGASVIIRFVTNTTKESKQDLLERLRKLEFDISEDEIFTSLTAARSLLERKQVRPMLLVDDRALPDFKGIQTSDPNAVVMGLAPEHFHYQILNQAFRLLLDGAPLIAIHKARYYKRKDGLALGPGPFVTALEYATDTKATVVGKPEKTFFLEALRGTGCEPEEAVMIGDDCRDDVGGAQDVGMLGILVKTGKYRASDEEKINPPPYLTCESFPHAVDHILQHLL
# UniProt Q92947, sequence (Q92947 whole entry, looked up): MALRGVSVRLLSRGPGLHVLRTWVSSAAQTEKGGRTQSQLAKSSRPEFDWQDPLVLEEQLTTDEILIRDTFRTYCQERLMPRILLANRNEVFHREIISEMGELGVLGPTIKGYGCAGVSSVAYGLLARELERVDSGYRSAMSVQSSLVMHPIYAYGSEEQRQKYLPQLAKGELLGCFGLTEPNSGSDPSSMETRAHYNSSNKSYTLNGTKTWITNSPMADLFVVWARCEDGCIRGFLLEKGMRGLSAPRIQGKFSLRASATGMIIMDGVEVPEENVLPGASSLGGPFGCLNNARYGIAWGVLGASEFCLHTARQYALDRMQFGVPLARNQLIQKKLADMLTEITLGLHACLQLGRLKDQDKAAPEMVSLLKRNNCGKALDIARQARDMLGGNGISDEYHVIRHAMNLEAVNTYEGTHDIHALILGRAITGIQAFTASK
# UniProt O94925, sequence (O94925 whole entry, looked up): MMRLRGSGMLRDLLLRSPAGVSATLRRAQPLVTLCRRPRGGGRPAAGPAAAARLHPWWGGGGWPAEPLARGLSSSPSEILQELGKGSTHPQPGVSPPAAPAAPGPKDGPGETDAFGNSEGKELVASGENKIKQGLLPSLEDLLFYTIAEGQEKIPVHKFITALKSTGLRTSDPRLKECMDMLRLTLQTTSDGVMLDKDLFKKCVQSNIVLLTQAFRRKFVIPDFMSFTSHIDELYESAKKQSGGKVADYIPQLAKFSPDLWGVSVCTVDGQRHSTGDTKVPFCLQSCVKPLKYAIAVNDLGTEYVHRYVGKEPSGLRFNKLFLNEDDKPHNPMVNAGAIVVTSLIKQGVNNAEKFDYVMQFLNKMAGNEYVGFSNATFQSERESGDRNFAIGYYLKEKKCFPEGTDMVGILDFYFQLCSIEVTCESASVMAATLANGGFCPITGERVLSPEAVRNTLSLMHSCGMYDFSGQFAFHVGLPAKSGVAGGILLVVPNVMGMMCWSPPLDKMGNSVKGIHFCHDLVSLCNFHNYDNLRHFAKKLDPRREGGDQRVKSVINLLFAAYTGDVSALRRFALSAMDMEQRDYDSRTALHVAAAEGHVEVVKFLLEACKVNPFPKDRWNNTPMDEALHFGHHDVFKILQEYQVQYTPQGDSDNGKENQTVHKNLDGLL
# UniProt P60520, sequence (P60520 whole entry, looked up): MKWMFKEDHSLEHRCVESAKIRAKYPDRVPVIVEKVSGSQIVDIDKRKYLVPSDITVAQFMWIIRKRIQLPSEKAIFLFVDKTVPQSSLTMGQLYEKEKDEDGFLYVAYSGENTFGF
Target,log2 fold change (IRAK-1-4 Inhibitor I),log2 fold change (ibrutinib),log2 fold change [1],log2 fold change (ralimetinib),log2 fold change [2],log2 fold change [3],log2 fold change [4],log2 fold change (pinometostat),log2 fold change [5],log2 fold change [6],log2 fold change [7],log2 fold change [8],log2 fold change [9],log2 fold change [10],log2 fold change (Nexturastat A),log2 fold change (vemurafenib),log2 fold change [11],log2 fold change [12],log2 fold change (givinostat),log2 fold change (barasertib)
FEN1 (UniProt P39748),-0.071,-0.016,-0.116,-0.008,-0.368,-0.393,0.039,-0.03,-0.067,-0.016,0.018,-0.08,0.045,0.057,-0.194,0.121,0.022,-0.03,0.096,0.088
GLS isoform 3 (UniProt O94925),0.011,-0.15,-0.046,-0.19,-0.547 (active),-0.034,-0.04,-0.088,0,-0.068,0.004,-0.119,-0.01,0.167,0.087,0.155,0.236,0.061,0.031,0.061
GSTO1 (UniProt P78417),0.073,-0.029,0.006,0.021,-0.029,0.066,-0.045,-0.047,0.021,0.021,-0.031,0.002,0.03,0.03,-0.121,0.02,0.017,0.15,-0.043,0.016
GSK3B isoform 2 (UniProt P49841),0.017,0.019,0.144,-0.005,-0.07,0.004,-0.031,-0.022,-0.008,-0.017,0.015,-0.022,0.044,0.034,0.003,-0.008,-0.018,-0.066,-0.07,-0.017
GCDH (UniProt Q92947),0.018,0.025,-0.092,0.007,-0.09,0.05,0.003,-0.053,-0.012,0.055,-0.017,-0.004,0.014,0.009,-0.007,0,0.002,0.009,0.004,0.005
HMGN1 (UniProt P05114),-0.006,0.049,0.064,0.032,0.166,0.148,0.042,-0.022,0.014,0.294 (active),0.056,0.027,-0.048,0.078,-0.017,0.004,-0.064,-0.033,-0.119,-0.06
HSPA8 (UniProt E9PK54),-0.051,-0.012,0.015,-0.161,0.058,0.141,0.074,0.001,0.017,-0.262,0.023,0.034,-0.123,0.006,0.227,-0.036,0.026,-0.098,0.167,-0.023
FAM91A1 (UniProt Q658Y4),0.092,-0.025,-0.025,0.076,-0.198,-0.041,0,0.134,0.018,0.083,0.035,0.034,-0.036,-0.048,0.286 (active),-0.055,0.051,0.07,0.024,0.06
HAT1 (UniProt O14929),0.027,-0.009,-0.109,-0.003,-0.027,0.006,-0.022,-0.048,-0.013,-0.03,0.042,-0.037,0.008,0.095,-0.034,0.087,0.013,0.007,0.005,0.025
GDPD1 (UniProt Q8N9F7),0.02,-0.03,0.044,0.066,-0.03,0.04,0.03,-0.027,-0.005,-0.015,0.003,-0.135,0.022,-0.07,-0.026,0.022,-0.081,0.099,-0.046,0.001
GABARAPL2 (UniProt P60520),0.107,-0.018,-0.076,0.008,-0.028,-0.269 (active),-0.007,-0.103,0.016,-0.015,-0.01,0.023,0.067,0.188,-0.122,0.026,0.051,-0.03,0.03,0.007
GSTM4 (UniProt Q03013),0.091,-0.028,-0.083,-0.035,-0.103,0.029,-0.008,-0.05,-0.036,0.115,0.106,0.128,-0.041,0.015,-0.117,0.126,-0.058,-0.105,0.001,-0.164
HMGN2 (UniProt P05204),-0.034,-0.009,0.121,-0.024,0.29,0.128,0.093,-0.074,0.108,0.401 (active),0.115,0.097,-0.038,0.047,-0.016,0.032,-0.058,-0.078,-0.019,0.047
GNS (UniProt P15586),0.023,-0.011,0.011,-0.04,0.065,-0.079,0.025,-0.025,-0.017,-0.01,-0.021,0.112,0.044,0.026,-0.03,0.023,-0.005,0.003,0.011,-0.004
HDHD2 (UniProt Q9H0R4),0.007,-0.019,0.021,-0.006,-0.168,0.024,-0.037,-0.018,-0.025,0.003,0.059,0.028,0.023,0.014,-0.316 (active),0.02,0.007,-0.028,0.007,0.011
